Source: PubChem BioAssay (several laboratories)
Rows were chosen to be rich in hits. Some 2.2% of all compounds tested hit in one or more screens of this group.
EBNA-1 inhibitor = blocks EBNA-1 binding to DNA; inhibition, % at 14.8 µM; EBNA-1 DNA binding, fluorescence polarization; AID 1950; 300,000 tested, 0.34% active; in the data active means inhibition above about 28%
dFosB act = mouse delta FosB homodimer activation; P13346; purified delta FosB, TAMRA-CDK5 oligo fluorescence polarization; percent of positive-control signal above neutral wells; activation, % at 25 µM; 340,000 tested, 0.99% active; AID 493131;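 active means mean activation above about 17%, with every replicate also reaching it, limit read from the data, passing the limit was not always enough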
Target sequence (P13346 whole entry, looked up): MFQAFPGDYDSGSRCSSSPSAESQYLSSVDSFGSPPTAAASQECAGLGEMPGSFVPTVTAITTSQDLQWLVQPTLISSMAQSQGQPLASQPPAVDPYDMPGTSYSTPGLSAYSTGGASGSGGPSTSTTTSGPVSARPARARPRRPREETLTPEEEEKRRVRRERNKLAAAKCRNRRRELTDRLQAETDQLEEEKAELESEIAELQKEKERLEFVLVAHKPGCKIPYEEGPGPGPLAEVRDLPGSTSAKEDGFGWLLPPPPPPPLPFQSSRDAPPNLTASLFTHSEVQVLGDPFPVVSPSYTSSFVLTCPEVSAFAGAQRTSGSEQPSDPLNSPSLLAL
ZTA DNA inh = counter-screen for EBNA-1 inhibitors: inhibitors of Epstein-Barr virus ZTA | P03206 | ZTA-DNA binding, fluorescence polarization | inhibition, % at 11 µM | 320,000 tested, 0.15% active; in the data active means inhibition above about 33%
Target sequence (P03206 whole entry, looked up): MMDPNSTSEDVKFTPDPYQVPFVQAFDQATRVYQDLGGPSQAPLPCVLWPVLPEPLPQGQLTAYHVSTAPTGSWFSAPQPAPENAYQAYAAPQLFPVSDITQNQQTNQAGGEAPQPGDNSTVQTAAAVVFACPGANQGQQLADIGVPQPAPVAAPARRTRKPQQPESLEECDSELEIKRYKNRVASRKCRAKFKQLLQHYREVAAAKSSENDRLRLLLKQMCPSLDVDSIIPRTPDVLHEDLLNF
NALP1 yeast inh = inhibitors of NALP1 inflammasome in yeast | S. cerevisiae NALP1/ASC/caspase-1 growth, X-gal OD620, 72 h | inhibition, % at 10 µM | 280,000 tested, 0.61% active; in the data active means inhibition mostly above about 24%, no sharp cut-off; inactive means mostly below about 32%
PolyA inhibitor = blocks polyadenylation in yeast reporter cells; S. cerevisiae SKY197-pL101 polyadenylation reporter, beta-gal luminescence; efflux-impaired pdr1/pdr3 knockout yeast; score 100 = 6 SD above DMSO; activity score, % at 12 µM; 300,000 tested, 0.02% active; AID 1875;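 active means lowest replicate activity score at least 50, where 100 means six control SD above control mean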;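 further: yeast exposed to compound for 9 h at 30 °C; higher score means more reporter readthrough which indicates perturbed polyadenylation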
NALP3 yeast inh = inhibitors of NALP3 inflammasome in yeast; 330,000 tested, 0.39% active; AID 2825; Yeast reconstituted NLRP3/ASC/caspase-1, beta-gal luminescence, 24 h; inhibition, % at 10 µM;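 active means inhibition of 50% or more; inactive means inhibition below 50%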;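 further: plate controls were induced DMSO wells for no effect and uninduced yeast grown without galactose for full effect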
Active calls of the source: *; ! = a repeat was not active.

What do the screens show for `CN1CCN(c2ccc(CNS(=O)(=O)Cc3ccc(Cl)cc3)cc2)CC1`?
EBNA-1 inhibitor: 13; dFosB act: 0; ZTA DNA inh: -7; NALP1 yeast inh: 21*; PolyA inhibitor: -4; NALP3 yeast inh: 4

What do the screens show for `Cc1cc(=O)oc2cc(OCC(=O)Nc3ccc(CN4CCOCC4)cc3)ccc12`?
EBNA-1 inhibitor: 4; dFosB act: -17; ZTA DNA inh: -10; NALP1 yeast inh: -2; PolyA inhibitor: 6; NALP3 yeast inh: 7

What do the screens show for `C#CCOCCOCCOCCNc1nc(N2CCN(C(=O)CCCCCCCCCCNC(=O)[C@H]([C@@H](C)CC)n3cc(CCCCN=C(N)N)nn3)CC2)nc(N2CCN(C(=O)CCCCCCCCCCNC(=O)[C@H](CCCCN)n3cc(C[C@@H](C)CC)nn3)CC2)n1`?
EBNA-1 inhibitor: 3; ZTA DNA inh: 126*; NALP3 yeast inh: 19

How did COc1ccc(-c2nc(-c3ccccn3)no2)cc1 do in these assays?
EBNA-1 inhibitor: 3; dFosB act: -16; ZTA DNA inh: 3; NALP1 yeast inh: 2; NALP3 yeast inh: 11

How did C[n+]1c2cc(N)ccc2cc2ccc(N)cc21 do in these assays?
dFosB act: 33*!

Results for O=C(NCC1CCCO1)c1cn(Cc2ccccc2Cl)nc1-c1ccccc1 (centres undefined) ?
dFosB act: -8; NALP3 yeast inh: 14

What do the screens show for `CCN(CC)c1ccc(C(=O)NNC(=O)CNC(=O)c2ccco2)cc1`?
dFosB act: -1; NALP3 yeast inh: 4

What do the screens show for `CCOc1cc(CNCC(C)C)cc(Cl)c1OCc1ccccc1`?
EBNA-1 inhibitor: -5; dFosB act: -10; ZTA DNA inh: -8; NALP1 yeast inh: 36*; PolyA inhibitor: -19; NALP3 yeast inh: 31

What do the screens show for `CC1CCCN(CCOCCOc2ccc(Cl)cc2Br)C1` (centres undefined)?
EBNA-1 inhibitor: -6; dFosB act: -8; ZTA DNA inh: -6; NALP1 yeast inh: 42*; PolyA inhibitor: -43; NALP3 yeast inh: 34

How did CCOCCCNC(=O)C1CC(=O)N(CCc2ccc(C)cc2)C1 (centres undefined) do in these assays?
EBNA-1 inhibitor: 1; dFosB act: 6; ZTA DNA inh: 7; NALP1 yeast inh: 38*; PolyA inhibitor: 8; NALP3 yeast inh: 4

What do the screens show for `COc1ccc(C(=O)C2CCCN(Cc3c[nH]c4ccccc34)C2)c(OC)c1` (centres undefined)?
EBNA-1 inhibitor: 3; dFosB act: 0; ZTA DNA inh: 9; NALP1 yeast inh: 28*; PolyA inhibitor: 21; NALP3 yeast inh: 14

What do the screens show for `COc1ccccc1N1CCN(CC(O)COc2ccc3c(c2)OCO3)CC1` (centres undefined)?
EBNA-1 inhibitor: 5; dFosB act: 0; ZTA DNA inh: 4; NALP1 yeast inh: 23*; PolyA inhibitor: 7; NALP3 yeast inh: 3

How did COC(=O)c1sc(NC(=O)CN2CCN(c3cccc(Cl)c3)CC2)c(C(=O)OC)c1C do in these assays?
dFosB act: -13

Results for O=C(N=Nc1c(O)[nH]c2ccccc12)c1cc(-c2ccc(F)cc2)n[nH]1 ?
EBNA-1 inhibitor: 1; dFosB act: 63*; ZTA DNA inh: 20; NALP1 yeast inh: -13; PolyA inhibitor: 8; NALP3 yeast inh: 28

How did O=C(CN1C(=O)/C(=C/c2ccc(Cl)cc2)SC1=S)NC1C=CS(=O)(=O)C1 (centres undefined) do in these assays?
EBNA-1 inhibitor: -3; dFosB act: 23*; ZTA DNA inh: -10; NALP1 yeast inh: 4; PolyA inhibitor: -6; NALP3 yeast inh: -8

Results for Cc1csc2c(N3CCCCC3)ncnc12 ?
EBNA-1 inhibitor: 0; dFosB act: -13; ZTA DNA inh: 0; NALP1 yeast inh: 16; PolyA inhibitor: 3; NALP3 yeast inh: 28

What do the screens show for `O=C(/C=C/c1ccc2c(c1)OCO2)Nc1nc2ccccc2s1`?
EBNA-1 inhibitor: 0; dFosB act: 19*; ZTA DNA inh: -3; NALP1 yeast inh: 44; PolyA inhibitor: -18; NALP3 yeast inh: -5

How did Cc1nn(Cc2ccccc2)c2c1C(c1cccnc1)C(C#N)=C(N)O2 (centres undefined) do in these assays?
EBNA-1 inhibitor: 8; dFosB act: 12; ZTA DNA inh: 10; NALP1 yeast inh: 41*; PolyA inhibitor: 2; NALP3 yeast inh: -3

How did CCc1ccccc1NC(=O)CSc1nc2n[nH]c(C)c2c(=N)n1-c1ccc(OC)cc1 do in these assays?
dFosB act: 15; NALP1 yeast inh: 12

Results for CCC12CN(S(=O)(=O)c3ccc(C)cc3)CC(CC)(CN(S(=O)(=O)c3ccc(C)cc3)C1)C2=O ?
EBNA-1 inhibitor: -4; dFosB act: -5; ZTA DNA inh: 9; NALP1 yeast inh: 42*; PolyA inhibitor: -8; NALP3 yeast inh: 12

What do the screens show for `COC(=O)C1CCc2c(ccc3c2CCCC3)C1=O` (centres undefined)?
dFosB act: -3

What do the screens show for `O=C(C(=O)N1CCN(Cc2ccc3c(c2)OCO3)CC1)c1c[nH]c2ccccc12`?
EBNA-1 inhibitor: -10; dFosB act: -6; ZTA DNA inh: 7; NALP1 yeast inh: 8; PolyA inhibitor: -11; NALP3 yeast inh: -5

Results for N=c1n(CC(=O)c2ccc(Br)cc2)c2ccccc2n1Cc1ccccc1 ?
dFosB act: 35*; ZTA DNA inh: 13; NALP3 yeast inh: 24

What do the screens show for `Cc1ccc(NS(=O)(=O)c2cccc(C(=O)NC3CCN(Cc4ccccc4)CC3)c2)cc1`?
dFosB act: -3

Results for Cc1ccc2[nH]c3c(NCCN4CCOCC4)ncnc3c2c1 ?
dFosB act: 4; NALP1 yeast inh: 6; PolyA inhibitor: 6; NALP3 yeast inh: 7

Results for COCCCNCCCOc1ccc(Cl)cc1Br ?
EBNA-1 inhibitor: 0; dFosB act: -6; ZTA DNA inh: -3; NALP1 yeast inh: 19; PolyA inhibitor: 5; NALP3 yeast inh: 11

How did COc1ccc(OC)c(-c2csc(NC(=O)CSc3nnnn3C)n2)c1 do in these assays?
EBNA-1 inhibitor: 12; dFosB act: 33*; ZTA DNA inh: 10; PolyA inhibitor: -13; NALP3 yeast inh: 3
